According to PubChem BioAssay AID1159580 (chemical genetic matrix, 2015):
The campaign covered roughly 5,500 compounds. About 2,000 (36%) were called active. Not shown: some 18% with an inconclusive outcome. Cut-off read from the data, not from the text of the source: active = normalized growth mostly below about 0.91 (no sharp cut-off); inconclusive = no clear call, values can overlap the other calls; inactive = mostly above about 0.92. The list shows a part of the results.

Assay: chemical genetic growth profiling, strain panel (AID 1159580);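 note: tested at 20 µM; growth read once vehicle control cultures reached saturation at 30 °C; 1 = growth at the plate median or of vehicle wells; lower values mean less growth of the strain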
Details: growth OD

Measured: normalized growth

CN1CCOC(c2ccccc2)c2ccccc2C1 (configuration not stated)
inactive: S. cerevisiae deletion strains, locus YJR075W, strain HOC1, hits give low values 0.992 | S. cerevisiae deletion strains, locus YKL009W, strain mrt4, hits give low values 0.956 | S. cerevisiae deletion strains, locus YKL068W, hits give low values 1.01 | S. cerevisiae deletion strains, locus YKL085W, strain MDH1 (second series), hits give low values 0.996 | S. cerevisiae deletion strains, locus YKL085W, strain MDH1, hits give low values 0.996 | S. cerevisiae deletion strains, locus YKL160W, strain elf1, hits give low values 0.993 | S. cerevisiae deletion strains, locus YKL190W, strain CNB1, hits give low values 1 | S. cerevisiae deletion strains, locus YKR001C, strain vps1, hits give low values 1.03 | S. cerevisiae deletion strains, locus YKR026C, strain gcn3, hits give low values 0.978 | S. cerevisiae deletion strains, locus YKR091W, strain srl3, hits give low values 0.984 | S. cerevisiae deletion strains, locus YLL001W, strain dnm1, hits give low values 0.976 | S. cerevisiae deletion strains, locus YLL026W, hits give low values 0.99 | S. cerevisiae deletion strains, locus YLL041C, strain sdh2, hits give low values 0.983 | S. cerevisiae deletion strains, locus YLR027C, strain aat2, hits give low values 1 | S. cerevisiae deletion strains, locus YLR039C, strain RIC1, hits give low values 1.01 | S. cerevisiae deletion strains, locus YLR058C, strain SHM2, hits give low values 1 | S. cerevisiae deletion strains, locus YLR102C, strain apc9, hits give low values 1.02 | S. cerevisiae deletion strains, locus YLR113W, strain HOG1, hits give low values 0.997 | S. cerevisiae deletion strains, locus YLR221C, strain rsa3, hits give low values 0.983 | S. cerevisiae deletion strains, locus YLR258W, strain gsy2, hits give low values 0.948 | S. cerevisiae deletion strains, locus YLR262C, strain YPT6 (second series), hits give low values 0.955 | S. cerevisiae deletion strains, locus YLR262C, strain YPT6, hits give low values 1.02 | S. cerevisiae deletion strains, locus YLR268W, strain sec22, hits give low values 1.07 | S. cerevisiae deletion strains, locus YLR320W, strain mms22, hits give low values 0.975 | S. cerevisiae deletion strains, locus YLR330W, strain CHS5, hits give low values 1.01 | S. cerevisiae deletion strains, locus YLR342W, strain FKS1 (second series), hits give low values 1.01 | S. cerevisiae deletion strains, locus YLR342W, strain FKS1, hits give low values 0.982 | S. cerevisiae deletion strains, locus YLR357W, strain rsc2, hits give low values 0.954 | S. cerevisiae deletion strains, locus YLR370C, strain arc18, hits give low values 0.982 | S. cerevisiae deletion strains, locus YLR371W, strain rom2, hits give low values 1.04 | S. cerevisiae deletion strains, locus YLR384C, strain iki3, hits give low values 0.979 | S. cerevisiae deletion strains, locus YLR418C, strain cdc73, hits give low values 1.05 | S. cerevisiae deletion strains, locus YML016C, strain PPZ1, hits give low values 0.999 | S. cerevisiae deletion strains, locus YML032C, strain rad52, hits give low values 1.03 | S. cerevisiae deletion strains, locus YML120C, strain ndi1, hits give low values 0.995 | S. cerevisiae deletion strains, locus YML124C, strain tub3, hits give low values 1.02 | S. cerevisiae deletion strains, locus YMR058W, strain fet3, hits give low values 1.01 | S. cerevisiae deletion strains, locus YMR078C, strain ctf18, hits give low values 1.01 | S. cerevisiae deletion strains, locus YMR125W, strain sto1, hits give low values 0.967 | S. cerevisiae deletion strains, locus YMR129W, hits give low values 0.999 | S. cerevisiae deletion strains, locus YMR205C, strain PFK2, hits give low values 0.966 | S. cerevisiae deletion strains, locus YMR223W, strain ubp8, hits give low values 1.01 | S. cerevisiae deletion strains, locus YMR231W, strain pep5, hits give low values 0.973 | S. cerevisiae deletion strains, locus YMR263W, strain SAP30, hits give low values 1.02 | S. cerevisiae deletion strains, locus YMR307W, strain GAS1, hits give low values 1.15 | S. cerevisiae deletion strains, locus YNL067W, strain RPL9B, hits give low values 1.02 | S. cerevisiae deletion strains, locus YNL071W, strain lat1, hits give low values 0.951 | S. cerevisiae deletion strains, locus YNL128W, strain TEP1, hits give low values 1.01 | S. cerevisiae deletion strains, locus YNL153C, strain GIM3, hits give low values 1.02 | S. cerevisiae deletion strains, locus YNL183C, strain NPR1, hits give low values 0.945 | S. cerevisiae deletion strains, locus YNL209W, strain ssb2, hits give low values 0.981 | S. cerevisiae deletion strains, locus YNL233W, strain BNI4, hits give low values 1.01 | S. cerevisiae deletion strains, locus YNL248C, strain rpa49, hits give low values 0.954 | S. cerevisiae deletion strains, locus YNL250W, strain rad50, hits give low values 1.01 | S. cerevisiae deletion strains, locus YNL271C, strain bni1, hits give low values 1.02 | S. cerevisiae deletion strains, locus YNL298W, strain CLA4, hits give low values 1.01 | S. cerevisiae deletion strains, locus YNL307C, strain MCK1, hits give low values 1.02 | S. cerevisiae deletion strains, locus YNL322C, strain KRE1 (second series), hits give low values 0.958 | S. cerevisiae deletion strains, locus YNL322C, strain KRE1, hits give low values 0.941 | S. cerevisiae deletion strains, locus YNR049C, strain mso1, hits give low values 0.968 | S. cerevisiae deletion strains, locus YNR052C, strain pop2, hits give low values 1.03 | S. cerevisiae deletion strains, locus YOL006C, strain TOP1, hits give low values 1.07 | S. cerevisiae deletion strains, locus YOL012C, strain htz1 1.34 | S. cerevisiae deletion strains, locus YOL147C, strain pex11, hits give low values 1.01 | S. cerevisiae deletion strains, locus YOR001W, strain rrp6, hits give low values 0.99 | S. cerevisiae deletion strains, locus YOR061W, strain CKA2, hits give low values 1.01 | S. cerevisiae deletion strains, locus YOR069W, strain VPS5, hits give low values 1 | S. cerevisiae deletion strains, locus YOR070C, strain gyp1, hits give low values 0.981 | S. cerevisiae deletion strains, locus YOR080W, strain dia2, hits give low values 0.989 | S. cerevisiae deletion strains, locus YOR083W, strain WHI5, hits give low values 0.971 | S. cerevisiae deletion strains, locus YOR106W, strain vam3, hits give low values 0.963 | S. cerevisiae deletion strains, locus YOR136W, strain idh2, hits give low values 1.01 | S. cerevisiae deletion strains, locus YOR144C, strain elg1, hits give low values 1.02 | S. cerevisiae deletion strains, locus YOR184W, strain ser1, hits give low values 1.02 | S. cerevisiae deletion strains, locus YOR231W, strain MKK1, hits give low values 0.995 | S. cerevisiae deletion strains, locus YOR265W, strain rbl2, hits give low values 0.985 | S. cerevisiae deletion strains, locus YOR270C, strain vph1, hits give low values 0.917 | S. cerevisiae deletion strains, locus YOR290C, strain snf2, hits give low values 0.966 | S. cerevisiae deletion strains, locus YOR316C, strain cot1, hits give low values 1.02 | S. cerevisiae deletion strains, locus YPL051W, strain arl3, hits give low values 0.995 | S. cerevisiae deletion strains, locus YPL055C, strain LGE1, hits give low values 1 | S. cerevisiae deletion strains, locus YPL078C, strain atp4, hits give low values 0.979 | S. cerevisiae deletion strains, locus YPL106C, strain sse1, hits give low values 0.921 | S. cerevisiae deletion strains, locus YPL240C, strain hsp82, hits give low values 0.969 | S. cerevisiae deletion strains, locus YPL241C, strain CIN2, hits give low values 1.01 | S. cerevisiae deletion strains, locus YPL256C, strain CLN2, hits give low values 0.997 | S. cerevisiae deletion strains, locus YPR119W, strain clb2, hits give low values 1.01 | S. cerevisiae deletion strains, locus YPR141C, strain kar3, hits give low values 1.01 | S. cerevisiae deletion strains, locus YPR163C, strain tif3, hits give low values 1.03 | S. cerevisiae deletion strains, locus YPR167C, strain met16, hits give low values 1.02 | S. cerevisiae deletion strains, strain wtn01, hits give low values 1.02 | S. cerevisiae strains, strain wild type, hits give low values 1.01
